Over roughly 59,000 sequences, the read-out has its median near -0.00055; the lowest 2% begin near -2. Shown is part of a subset that was picked to be rich in the lowest values.
Assay: Identification of proteins required for the processing of the EWS-FLI1 nascent transcript;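 note: robust z of luciferase light less the median z of siRNAs with the same seed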
Settings: TC32 Ewing sarcoma NR0B1-luc vs CMV-luc (EWS-FLI1 target promoter against control promoter), 48 h; screened at 20 nM (by protocol)
Protocol: Ewing sarcoma (ES) cells depend on the EWS-FLI1 fusion transcription factor for cell survival. Using an assay of EWS-FLI1 activity and genome-wide siRNA screening we have identified proteins required for the processing of the EWS-FLI1 nascent transcript. Parallel genome-wide siRNA-mediated RNAi screens were conducted in Ewing sarcoma TC32 cell lines expressing a luciferase (luc) reporter protein driven by either the promoter of the EWS-FLI1 target gene NR0B1 (TC32-NR0B1-luc) or the CMV promoter (TC32-CMV-luc). Luciferase activity was assessed 48 hours post siRNA-transfection.
Twenty microl of serum-free media containing Lipofectamine RNAiMax (0.05 microl) was added to wells containing siRNA (0.8 pmol). Lipid and siRNA were allowed to complex for 45 min at ambient temperature before addition of 600 cells in RPMI-1640, 20% FBS to yield final transfection mixtures containing 20 nM siRNA in RPMI-1640, 10% FBS. Luciferase expression was measured using OneGlo (Promega, Madison, WI). The genome-wide screening campaign was conducted using Ambion's human genome library version 4.1 (Ambion, Austin TX). This library targets approximately 21000 human genes, three siRNAs per gene. Each siRNA is arrayed in an individual well of a 384-well plate. Parallel transfections were conducted in TC32-NR0B1-luc and TC32-CMV-luc cell lines and luciferase expression (OneGlo, Promega) was assayed 48 h later on a PerkinElmer Envision 2104 Multilabel plate reader (PerkinElmer, Waltham, MA). Qiagen's AllStars Negative control was incorporated on all screening plates for normalization (16 wells per plate). Qiagen, Germantown, MDsiGL4 was incorporated as a positive transfection control (16 wells per plate) on all plates. […] The raw luciferase data for the NR0B1- and CMV-luc screens were normalized and z-score-MAD transformed using standard methods (Chung et al., 2008). The miRNA-like seed sequence of every siRNA was determined and the median z-score for all siRNA sequences with the same seed sequence was calculated. This z-score was subtracted from the z-score associated with each siRNA with that seed sequence to generate a seed-adjusted z-score value (Z) that was used when the results for the three siRNAs corresponding to each gene were compared (Marine et al., 2012)

In order of rising seed-corrected z-score:
1. AAACUGUGAAGCGUAAGUG against FAM188B  -4.34
2. UCACGAAGAGUUGCAACUG against ALB  -3.99
3. UAGCCUAGGAGAUACAUCG against COPB2  -3.63
4. AUCUUUAACCCGAAAGGUC against STRC  -3.57
5. UCCAGUAAAAGGCUGAGCG against LGI1  -3.39
6. AUGUUUCCCAUAACAGUGG against OR4D2  -3.19
7. UUUGCUAUAAUCCACCUCC against IK  -3.11
8. UUCAAUGAUAAUAAGGUUG against SF3B3  -3.05
9. UUCUUUCUGAGUCUGGUUA against RPL35  -3.01
10. AACUGGUUAUGGUAGUUGC against RMI2  -2.9
11. UCUGUGAGCAGUUUCCACU against SOX21  -2.74
12. UUCUGGUCGAGAGCAUCUG against MAGEB16  -2.42
13. AAACUAGUAACUCCUCGUC against PRDM8  -2.41
14. AUCUUGGACAGUAUCAGCC against IQCF1  -2.36
15. AUCGGUCACAAAUUGUGGG against ABCE1  -2.31
16. UUAGCUGCAUGAUACCAGG against FAM151B  -2.3
17. AUUGUGGUAGUAGUGUUGG against NUP62CL  -2.29
18. UUCUUUUGACUCUUAGUCC against CLEC4C  -2.28
19. UUUAUUUAGACUUAUGAUC against PTH  -2.27
20. UCGAAGUUUACUGCGGUCC against HINFP  -2.19
21. UUGGGUUGGAAGUCCACUG against SF3A1  -2.15
22. UGGUAUAUAAGGGAUGAGC against ZNF611  -2.07
23. UUUUCUACAGCUCUCACUC against CREB3  -2.05
24. UUUGGGCUUAGCGGCUUUG against HIST1H1B  -2.05
25. UGUAGUCACUUUCACAUUC against CCR2  -2.02
26. UGGUCUUAAAAUUAGAGUG against CALR3  -2.01
27. UUCUGGUAGAAGCAUUUCC against ZNF25  -1.93
28. UAGGUGACGAUCUCCAUCA against HCK  -1.81
29. UGCUGUAAUGAUGUACUCC against KIAA1549  -1.71
30. ACUGUAAUUACUAAGAUCU against CXCR2  -1.37
31. UUAGGUGCACCAGUAAGAG against PEX2  -1.19
32. UCAGGAUGAUGUGUGGGAU against KRTAP5-11  -1.11
33. UCGGAUUGAUCUGUUAUGG against CFAP54  -1.05
34. AAUGCUUUUAAUGCUCUUC against CARHSP1  -0.968
35. UUACUGUCCAGAGCACUGA against SMARCD3  -0.925
36. UAUUGAAGCAACUAGGAUG against KIAA0754  -0.869
37. UCGAUAUCAACUUUUGCCG against CEP192  -0.779
38. UGUCAAAUGAAAUUCCUUC against DHX38  -0.779
39. UCGGUGUUCACGUAGCCCU against SYNGR3  -0.68
40. AUAUGUAUCAGAACUGGGA against SAE1  -0.67
41. UUAAUCACCUUGUCGUUGC against ALDH3A1  -0.669
42. UCUACUUUUCACAAUGACC against GCLM  -0.666
43. UAUGCACAAAGUUUGUGGG against CDC42SE2  -0.65
44. UGUUGUACAACGAUAGCCU against RELL1  -0.595
45. UUUCCUUUGGUUGUUAAUG against FDX1  -0.575
46. AAGAGAAUCAAAAUAGUGG against GPR63  -0.548
47. AACUGUUCCAUCGACUUGG against RASAL1  -0.492
48. UUCUUGACUGCUGGUAUAG against C3orf30  -0.465
49. UGAGUUCCAGGUCUUAUGC against DEFB110  -0.42
50. AACUGGACUGGAAUUGUUU against CXCR1  -0.419
51. UUCGGUUGAACCUUGUCUG against ORC2  -0.39
52. UUUCCAUAGACUUUCCCAC against KLF9  -0.352
53. UAGACGAUAAGACUCUUUC against NCOA7  -0.339
54. UUGAGUUUGAUGCCGCUGC against MKNK2  -0.331
55. AUUGUAACGGGUUUUGUUC against CHRNB4  -0.325
56. UGUUAAACUGCUAAGGAUG against RPRD2  -0.294
57. UAUCCGAUCACCACUCUCC against MYOM3  -0.29
58. UUUCUUAGGGAACCAGUUG against TAGLN2  -0.282
59. AAGACUUUCAGACAUUUGU against ZNF181  -0.276
60. AUCCAUGUCAGCGUGAGUC against PSD2  -0.273
61. UUGUCGUGAAAUGAAACUC against TTLL11  -0.262
62. UGCAUGCUCAUUAAGUUCC against TUBE1  -0.26
63. UUCGAUGUCACAGGUCUGC against RGS14  -0.247
64. AAUACAAUGAGGAUGUUGC against MCHR2  -0.242
65. UACUCGAAGAUUUCCGUCC against SEC16B  -0.242
66. UGUCUAAUAAGGCCUGAGC against ZFP3  -0.177
67. UUUGAUAGAGGUGCGGACG against OR6F1  -0.169
68. UAUUGUCCAAAUGCUCAGG against SALL1  -0.159
69. UCAAACACCAGGGUGAGGG against CDK18  -0.15
70. AUCCCGACAAUCACCUUCC against DPAGT1  -0.101
71. AAUGUAGUAAAUGCAAGUU against C3orf79  -0.0591
72. UUUCUUAACUGAGUUCCUC against BMF  -0.0574
73. AAAGCGACACCUGUCAGUC against IKBKAP  -0.0431
74. UUUGUGAUCUUGGUGAGGU against SHBG  -0.0288
75. AAUAUGUCCAGCCCAGCUG against CLIC1  -0.000686
76. UAUCUAACUUCUGUCCCGC against HCCS  0.00186
77. AAACUCAUCACUCCAGUAC against PARP12  0.00618
78. UACCAGAUGUCUUUUGUGC against IL33  0.0107
79. UGUGUGAGCAUGAAGCGAG against SSNA1  0.0225
80. UAAGAAAAAGCGGAGUUCG against FZD7  0.0443
81. UUCCUUUCCACUGCCGUGU against CHRAC1  0.0577
82. AAACCUAAAAAUGCACUCC against MAGEE1  0.116
83. UGAAUGUCUUGCGAUUUGC against CADM2  0.122
84. ACAUCACAAAGUAUUAAUC against LOC643855  0.14
85. UCAUAGUCCACGAGUUUCC against BIN2  0.142
86. UCUCCUCCUCGAAAAGUGC against SLC12A7  0.16
87. UCAUGUACGGCCUCUUCCC against CCDC8  0.173
88. UCCAGAUUCAAAAUGUCUU against NKX2-3  0.184
89. UGUUCAUCAAGAGGUUUCC against NUP188  0.194
90. UAAGGGUCCUUCCAUGGCC against PVRIG  0.201
91. UGUAGUAACAGAGCCACGC against PPY  0.227
92. UAUAAGUUUCCUCCCAUGC against TM6SF1  0.269
93. UCAUCUUCUUCCGUUGCCG against PPP1R1A  0.273
94. UAUAACUUGAGAGUAGCUC against POPDC2  0.283
95. AUAUUGUUUAGCUCCACGG against MASP1  0.285
96. UGAUCUACUAUGGUCCCUC against CPSF6  0.287
97. UACUCUUAAAGUGAUGUUA against PPP1R1C  0.297
98. AUUCAUAUAGUUUUUCUCC against ZNF585B  0.297
99. UGAAAAUCACGAGAUUUCC against TEAD1  0.305
100. UUUGGAGCUACCACCCGAC against MRPL27  0.314
101. UCCCAACCCAGUCAUAACC against BEST3  0.332
102. UCUGCAACAAGAUCAACAG against POP5  0.345
103. UUCGUUAAGCAAACACUCG against ADAMTS9  0.367
104. ACGGCCUCCACUAUGUUUC against RPS26P31  0.368
105. AUCCGAACCAGGUAGACAC against PRTG  0.374
106. AAAUCGACUACUGAGAACC against CUL9  0.396
107. AAAAGUCCUAGCAUAUUCC against ZER1  0.406
108. UGAUGAAGUAGGUCACGGC against SLC29A4  0.41
109. UAGUCGUUCUUCUACAGCC against MBIP  0.411
110. UUCCGUGUGAAACAGAUGG against ARMC4  0.434
111. UUCUGGAUUAUAGUCAUCC against CWC22  0.478
112. UCAGGAUCCAGACAGUUGC against TP53AIP1  0.541
113. UAUCAACUCAGUCCUCAGC against HPS6  0.543
114. AUAAGAUUGGAAUUCGACG against ARL6  0.549
115. UUUAUCGAAAGCAAAAUUG against MTPAP  0.577
116. AAUGUGGUGAAUACCUCGC against TXLNA  0.621
117. UUUUCAGUCUCACUAGUUU against MIPEPP3  0.623
118. UUUCAUAUGUGAAUCCUCC against TCN2  0.641
119. UUCAUUAGCACAUAAGCGG against HENMT1  0.665
120. UGCAGGAUGACCAAAGUGC against LGALS14  0.705
121. UGCUGUUCAAGCGAAUGCC against DRG1  0.745
122. AUAUGAUUAGGUAGGUUUG against GDPD2  0.805
123. AUUCUUAAUCUUUACAUCC against BRDTP1  0.809
124. UAUGUGCUGGUGAUCCUUC against DEAF1  0.839
125. UAACUUUUCCCUUAUUCAG against FAM90A3P  0.873
126. UUCCGAGAUAUGGAGGUAC against KIAA0368  0.95
127. UUUCGGUACUCGGUUAACC against EIF3FP3  0.962
128. ACAGCACCUAGCAUGAUUG against HIGD1B  1.03
129. UACAUGAGCCUUGAUCUGG against FAU  1.08
130. AAAGGCUUAAUUUUUACCU against TOMM7  1.3
131. AGUUGAAUAAGAAAGUACC against MTM1  1.55
132. UUUCAGAUAAGCACGAAGC against EIF3M  1.89
133. AUAGUUACAGAGGCAAGAG against MESTP3  1.98

Reference: PubChem BioAssay AID1159506 (National Center for Advancing Translational Sciences (NCATS), 2015)
